From the supplement of paper PMC10849652
About 8,800 targets were measured; listed, in parts, are those with a hit and a random draw of the rest. About 0.5% of all pairs of compound and target were hits. Values without a mark were called inactive.

Experiments:
Assay in all cases: log2 fold change, soluble protein after heating vs DMSO (PISA); higher = thermal stabilisation; K562 lysate, 10 uM; active = over 0.2 and 3.5 SD of the protein, either way, in both replicates (recomputed)
[1] = compound: CN1CC[C@H](c2c(O)cc(O)c3c(=O)cc(-c4ccccc4Cl)oc23)[C@H](O)C1 [alvocidib]
Summary of the method: (§1)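 Quantification was by TMTpro 16plex LC-MS/MS with equalised channel sums, applied to the supernatant after 21,000xg for 90 min. Samples were crude K562 extract at 1 mg/mL protein in PBS pH 7.4 with 1 mM MgCl2, treated with 10 μM compound for 30 min, heated for 3 min across 48°C-58°C, pooled and brought to 0.5% NP-40 at 4°C. Values are log-two fold changes in thermal stability relative to solvent controls, from duplicates.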

[2] = compound: CN1CCc2c(c3ccccc3n2Cc2ccc(C(=O)NO)cc2)C1 [Tubastatin A]
Summary of the method: as §1

[3] = compound: CNC(=O)C1=CC=CC=C1NC2=NC(=NC=C2Cl)NC3=C(C=C(C=C3)N4CCOCC4)OC
Summary of the method: as §1

[4] = compound: CNC(=O)c1ccc(Nc2ncc(C(F)(F)F)c(NCc3nccnc3N(C)S(C)(=O)=O)n2)cc1 [defactinib]
Summary of the method: as §1

[5] = compound: CNc1nc(-c2ccc3c(N)n[nH]c3c2)cc(N2C[C@@H](C(=O)NC3CCCCC3)CC[C@H]2C)n1
Summary of the method: as §1

[6] = compound: COC(=O)N[C@@H](C)CNc1nccc(-c2cn(C(C)C)nc2-c2cc(Cl)cc(NS(C)(=O)=O)c2F)n1 [encorafenib]
Summary of the method: as §1

[7] = compound: COC(=O)[C@H](CCSC)NC(=O)C1=C(C=C(C=C1)NC[C@H](CS)N)C2=CC=CC=C2
Summary of the method: as §1

[8] = compound: COc1cc(Nc2ncc3c(n2)-c2ccc(Cl)cc2C(c2c(F)cccc2OC)=NC3)ccc1C(=O)O [alisertib]
Summary of the method: as §1

[9] = compound: COc1cc2nc(-c3cc(F)ccc3O)nc(N[C@@H]3CNC[C@H]3C(C)(C)O)c2cc1OC
Summary of the method: as §1

[10] = compound: COc1cc2ncnc(Nc3ccc(F)c(Cl)c3)c2cc1OCCCN1CCOCC1 [gefitinib]
Summary of the method: as §1

[11] = compound: CS(=O)(=O)CCNCc1ccc(-c2ccc3ncnc(Nc4ccc(OCc5cccc(F)c5)c(Cl)c4)c3c2)o1 [lapatinib]
Summary of the method: as §1

[12] = compound: CS(=O)(=O)N1CCN(Cc2cc3nc(-c4cccc5[nH]ncc45)nc(N4CCOCC4)c3s2)CC1 [pictilisib]
Summary of the method: as §1

[13] = compound: C[C@@H](Oc1cc(-c2cnn(C3CCNCC3)c2)cnc1N)c1c(Cl)ccc(F)c1Cl [crizotinib]
Summary of the method: as §1

[14] = compound: C[C@H](C1=CC=C(C=C1)C(=O)NC2=C3C=CNC3=NC=C2)N
Summary of the method: as §1

[15] = compound: C[C@H](Nc1ncnc2nc[nH]c12)c1cc2cccc(Cl)c2c(=O)n1-c1ccccc1 [duvelisib]
Summary of the method: as §1

[16] = compound: Cc1cc(Nc2cc(CN3CCOCC3)c3nc(C)c(Cc4ccc(Cl)cc4F)n3n2)n[nH]1 [gandotinib]
Summary of the method: as §1

[17] = compound: Cc1cc(Nc2cc(N3CCN(C)CC3)nc(Sc3ccc(NC(=O)C4CC4)cc3)n2)n[nH]1 [tozasertib]
Summary of the method: as §1

[18] = compound: Cc1ccc(-n2nc(C(C)(C)C)cc2NC(=O)Nc2ccc(OCCN3CCOCC3)c3ccccc23)cc1 [doramapimod]
Summary of the method: as §1

[19] = compound: Cc1ccc(NC(=O)c2ccc(CN3CC[C@H](N(C)C)C3)c(C(F)(F)F)c2)cc1Nc1nccc(-c2cncnc2)n1 [bafetinib]
Summary of the method: as §1

[20] = compound: Cc1cccc(CC(=O)N2CCc3c2ccc(-c2cn(C)c4ncnc(N)c24)c3F)n1
Summary of the method: as §1

UniProt Q9C0B7, sequence (Q9C0B7 whole entry, looked up): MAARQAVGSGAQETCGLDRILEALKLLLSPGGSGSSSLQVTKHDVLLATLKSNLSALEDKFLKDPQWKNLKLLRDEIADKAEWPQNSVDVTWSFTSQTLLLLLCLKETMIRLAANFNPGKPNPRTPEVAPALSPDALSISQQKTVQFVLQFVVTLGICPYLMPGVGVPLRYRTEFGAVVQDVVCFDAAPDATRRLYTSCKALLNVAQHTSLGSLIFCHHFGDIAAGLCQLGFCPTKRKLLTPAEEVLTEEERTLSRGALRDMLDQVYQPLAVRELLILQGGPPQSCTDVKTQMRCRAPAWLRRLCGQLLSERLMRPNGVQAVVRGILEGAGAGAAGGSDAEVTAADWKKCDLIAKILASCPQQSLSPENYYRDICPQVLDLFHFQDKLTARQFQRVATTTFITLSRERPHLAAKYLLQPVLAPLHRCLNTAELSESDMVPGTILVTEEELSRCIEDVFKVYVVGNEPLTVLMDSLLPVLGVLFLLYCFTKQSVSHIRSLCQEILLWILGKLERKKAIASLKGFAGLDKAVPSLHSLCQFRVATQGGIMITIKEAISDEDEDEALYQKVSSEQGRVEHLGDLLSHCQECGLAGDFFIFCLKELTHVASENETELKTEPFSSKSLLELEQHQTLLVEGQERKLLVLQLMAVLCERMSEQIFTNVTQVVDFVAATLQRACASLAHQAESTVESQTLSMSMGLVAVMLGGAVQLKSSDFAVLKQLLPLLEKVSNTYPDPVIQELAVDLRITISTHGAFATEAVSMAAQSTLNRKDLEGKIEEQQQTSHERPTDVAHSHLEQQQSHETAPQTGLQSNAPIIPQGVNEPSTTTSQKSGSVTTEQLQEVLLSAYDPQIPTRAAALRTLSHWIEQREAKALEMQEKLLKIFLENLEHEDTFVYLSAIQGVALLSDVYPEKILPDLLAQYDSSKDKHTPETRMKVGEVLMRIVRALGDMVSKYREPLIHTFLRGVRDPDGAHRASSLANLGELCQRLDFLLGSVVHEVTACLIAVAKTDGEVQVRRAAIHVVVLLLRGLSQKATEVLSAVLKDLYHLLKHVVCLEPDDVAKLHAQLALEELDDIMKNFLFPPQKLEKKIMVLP
UniProt Q96EX1, sequence (Q96EX1 whole entry, looked up): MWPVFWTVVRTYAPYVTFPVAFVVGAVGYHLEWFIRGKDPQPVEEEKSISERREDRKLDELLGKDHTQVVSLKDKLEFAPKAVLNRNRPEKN
UniProt Q9H2H9, sequence (Q9H2H9 whole entry, looked up): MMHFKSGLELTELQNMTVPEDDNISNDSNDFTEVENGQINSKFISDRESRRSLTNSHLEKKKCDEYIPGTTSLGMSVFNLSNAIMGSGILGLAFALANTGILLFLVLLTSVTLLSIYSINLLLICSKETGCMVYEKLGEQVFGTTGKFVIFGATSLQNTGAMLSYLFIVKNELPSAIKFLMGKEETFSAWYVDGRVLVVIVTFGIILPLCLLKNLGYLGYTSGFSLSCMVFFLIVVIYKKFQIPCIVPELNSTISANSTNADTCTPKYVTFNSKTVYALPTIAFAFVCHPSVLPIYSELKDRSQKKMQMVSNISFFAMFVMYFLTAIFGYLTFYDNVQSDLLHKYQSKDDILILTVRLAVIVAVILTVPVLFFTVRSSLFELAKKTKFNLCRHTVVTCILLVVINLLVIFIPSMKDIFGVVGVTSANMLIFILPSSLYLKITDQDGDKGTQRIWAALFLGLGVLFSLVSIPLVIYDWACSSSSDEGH
UniProt O15198, sequence (O15198 whole entry, looked up): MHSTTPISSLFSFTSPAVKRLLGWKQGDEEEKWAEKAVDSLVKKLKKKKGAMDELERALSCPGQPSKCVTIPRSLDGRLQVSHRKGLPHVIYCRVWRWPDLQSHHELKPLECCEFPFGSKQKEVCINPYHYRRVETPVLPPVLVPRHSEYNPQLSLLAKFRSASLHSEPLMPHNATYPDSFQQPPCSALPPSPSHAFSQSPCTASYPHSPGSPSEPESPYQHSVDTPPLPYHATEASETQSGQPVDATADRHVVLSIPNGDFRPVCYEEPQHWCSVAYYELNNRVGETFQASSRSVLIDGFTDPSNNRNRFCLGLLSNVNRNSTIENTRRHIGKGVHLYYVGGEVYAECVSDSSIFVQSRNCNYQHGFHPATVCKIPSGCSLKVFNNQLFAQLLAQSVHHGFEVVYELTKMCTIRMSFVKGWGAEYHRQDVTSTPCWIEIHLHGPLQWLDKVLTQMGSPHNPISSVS
UniProt Q9HBR0, sequence (Q9HBR0 whole entry, looked up): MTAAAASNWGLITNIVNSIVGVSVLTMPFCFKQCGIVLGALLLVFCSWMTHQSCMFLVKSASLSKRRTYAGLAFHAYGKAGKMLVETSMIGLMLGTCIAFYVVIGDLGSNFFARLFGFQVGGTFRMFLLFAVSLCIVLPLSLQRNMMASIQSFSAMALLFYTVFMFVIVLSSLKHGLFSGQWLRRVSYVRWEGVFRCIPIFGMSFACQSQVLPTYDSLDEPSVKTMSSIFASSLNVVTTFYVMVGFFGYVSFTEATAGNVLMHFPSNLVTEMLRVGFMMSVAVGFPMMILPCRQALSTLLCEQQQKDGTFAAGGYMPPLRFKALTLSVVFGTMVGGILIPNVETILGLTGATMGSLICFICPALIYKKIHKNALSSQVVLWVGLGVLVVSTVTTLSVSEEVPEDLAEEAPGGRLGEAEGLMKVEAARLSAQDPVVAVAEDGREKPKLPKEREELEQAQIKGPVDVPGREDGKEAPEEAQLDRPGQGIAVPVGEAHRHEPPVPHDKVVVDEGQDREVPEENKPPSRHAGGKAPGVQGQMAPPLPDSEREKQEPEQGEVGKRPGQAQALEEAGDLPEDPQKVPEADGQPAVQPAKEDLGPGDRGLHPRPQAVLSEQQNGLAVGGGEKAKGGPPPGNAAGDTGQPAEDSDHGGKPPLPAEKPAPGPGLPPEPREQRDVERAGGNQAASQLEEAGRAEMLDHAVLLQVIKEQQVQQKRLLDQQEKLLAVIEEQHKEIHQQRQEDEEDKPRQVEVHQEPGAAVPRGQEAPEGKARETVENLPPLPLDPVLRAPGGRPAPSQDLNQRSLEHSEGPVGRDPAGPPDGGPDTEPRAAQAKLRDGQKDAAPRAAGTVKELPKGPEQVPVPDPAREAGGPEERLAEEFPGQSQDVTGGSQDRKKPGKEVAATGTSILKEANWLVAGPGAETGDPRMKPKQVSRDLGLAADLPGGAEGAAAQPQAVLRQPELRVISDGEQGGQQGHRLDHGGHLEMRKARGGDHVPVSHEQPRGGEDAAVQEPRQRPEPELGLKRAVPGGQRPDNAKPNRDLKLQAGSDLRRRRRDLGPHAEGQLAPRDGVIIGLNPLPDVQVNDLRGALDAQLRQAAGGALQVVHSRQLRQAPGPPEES
UniProt Q9UHW9, sequence (Q9UHW9 whole entry, looked up): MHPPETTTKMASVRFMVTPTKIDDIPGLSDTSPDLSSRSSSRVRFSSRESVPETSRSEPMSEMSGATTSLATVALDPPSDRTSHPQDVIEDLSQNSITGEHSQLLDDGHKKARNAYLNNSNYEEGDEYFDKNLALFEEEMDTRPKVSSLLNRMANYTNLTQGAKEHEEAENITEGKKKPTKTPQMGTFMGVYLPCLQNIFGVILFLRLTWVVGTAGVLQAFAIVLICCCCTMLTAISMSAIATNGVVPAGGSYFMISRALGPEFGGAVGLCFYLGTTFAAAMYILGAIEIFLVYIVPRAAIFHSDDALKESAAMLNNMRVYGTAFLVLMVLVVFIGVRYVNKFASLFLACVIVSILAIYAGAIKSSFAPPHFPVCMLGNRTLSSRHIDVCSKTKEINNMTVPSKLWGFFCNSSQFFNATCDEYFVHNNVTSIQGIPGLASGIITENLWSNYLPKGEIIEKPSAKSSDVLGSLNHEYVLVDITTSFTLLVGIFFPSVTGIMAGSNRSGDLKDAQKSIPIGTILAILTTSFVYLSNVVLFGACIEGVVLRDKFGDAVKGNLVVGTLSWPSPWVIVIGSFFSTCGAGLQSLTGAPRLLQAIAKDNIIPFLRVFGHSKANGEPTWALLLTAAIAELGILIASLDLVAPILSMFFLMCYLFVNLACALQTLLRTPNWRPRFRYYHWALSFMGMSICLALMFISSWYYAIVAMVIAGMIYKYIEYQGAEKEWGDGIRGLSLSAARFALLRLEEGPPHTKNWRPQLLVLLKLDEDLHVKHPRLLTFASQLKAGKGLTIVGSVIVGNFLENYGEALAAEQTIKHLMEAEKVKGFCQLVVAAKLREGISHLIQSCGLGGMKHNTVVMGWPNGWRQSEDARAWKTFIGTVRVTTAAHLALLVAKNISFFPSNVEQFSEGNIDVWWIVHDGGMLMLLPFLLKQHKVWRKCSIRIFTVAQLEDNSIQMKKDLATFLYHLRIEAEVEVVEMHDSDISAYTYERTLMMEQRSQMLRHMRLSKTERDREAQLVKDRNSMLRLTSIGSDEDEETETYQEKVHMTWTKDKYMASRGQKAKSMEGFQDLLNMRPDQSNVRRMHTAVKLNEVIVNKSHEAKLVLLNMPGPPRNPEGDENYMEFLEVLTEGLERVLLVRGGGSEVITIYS
UniProt Q99961, sequence (Q99961 whole entry, looked up): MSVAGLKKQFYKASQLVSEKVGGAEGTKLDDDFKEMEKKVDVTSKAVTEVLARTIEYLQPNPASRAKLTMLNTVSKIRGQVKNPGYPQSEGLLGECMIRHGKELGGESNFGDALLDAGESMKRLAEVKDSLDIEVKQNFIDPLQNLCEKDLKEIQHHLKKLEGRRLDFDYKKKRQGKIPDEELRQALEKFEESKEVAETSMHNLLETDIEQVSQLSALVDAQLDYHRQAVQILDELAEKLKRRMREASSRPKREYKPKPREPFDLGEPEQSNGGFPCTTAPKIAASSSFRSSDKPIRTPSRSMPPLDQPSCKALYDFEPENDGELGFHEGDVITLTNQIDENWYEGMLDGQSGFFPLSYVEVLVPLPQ

| Target | log2 fold change [1] | log2 fold change [2] | log2 fold change [3] | log2 fold change [4] | log2 fold change [5] | log2 fold change [6] | log2 fold change [7] | log2 fold change [8] | log2 fold change [9] | log2 fold change [10] | log2 fold change [11] | log2 fold change [12] | log2 fold change [13] | log2 fold change [14] | log2 fold change [15] | log2 fold change [16] | log2 fold change [17] | log2 fold change [18] | log2 fold change [19] | log2 fold change [20] |
| --- | --- | --- | --- | --- | --- | --- | --- | --- | --- | --- | --- | --- | --- | --- | --- | --- | --- | --- | --- | --- |
| SLC38A1 (UniProt Q9H2H9) | -0.111 | 0.022 | -0.026 | -0.016 | -0.054 | 0.019 | -0.045 | -0.021 | 0.011 | 0.073 | -0.008 | -0.01 | -0.064 | -0.218 | 0.048 | 0.096 | 0.026 | -0.009 | 0.003 | 0.095 |
| SH3GL1 (UniProt Q99961) | 0.017 | -0.109 | 0.01 | 0.03 | -0.003 | -0.02 | -0.042 | -0.011 | 0.009 | 0.002 | 0.013 | 0.005 | -0.017 | 0.028 | 0.023 | 0.009 | 0.013 | 0.025 | -0.001 | -0.063 |
| SMAD9 (UniProt O15198) | 0.008 | -0.075 | 0.089 | -0.081 | 0.011 | 0.014 | -0.014 | 0.052 | 0.047 | -0.028 | -0.056 | -0.036 | -0.027 | -0.047 | 0.091 | 0.077 | 0.091 | 0.024 | 0.014 | -0.019 |
| TANGO6 (UniProt Q9C0B7) | -0.094 | -0.031 | -0.005 | -0.047 | 0 | -0.024 | -0.009 | -0.022 | 0.027 | 0.117 | -0.054 | -0.002 | -0.065 | -0.102 | 0.005 | 0.037 | -0.023 | 0.014 | -0.064 | 0.115 |
| SPAG5 (UniProt Q96R06) | -0.019 | -0.119 | 0.031 | 0.008 | 0.003 | 0.071 | -0.081 | -0.01 | -0.017 | 0.019 | 0.013 | -0.004 | -0.056 | -0.016 | 0.038 | -0.11 | 0.029 | 0.036 | -0.044 | 0.058 |
| SLC38A10 (UniProt Q9HBR0) | -0.036 | 0.074 | -0.015 | 0.023 | 0.04 | 0.037 | -0.06 | -0.032 | 0.032 | -0.046 | 0.006 | -0.069 | 0.009 | -0.136 | 0.018 | 0.068 | -0.061 | -0.087 | -0.044 | 0.091 |
| SMIM12 (UniProt Q96EX1) | 0.22 | 0.007 | 0.065 | 0.025 | 0.07 | -0.067 | -0.018 | 0.018 | -0.044 | -0.033 | 0.014 | 0.022 | -0.024 | 0.417 (active) | -0.061 | -0.191 | -0.009 | 0.077 | -0.083 | -0.153 |
| SLC12A6 (UniProt Q9UHW9) | -0.03 | 0.03 | 0.065 | 0.006 | -0.038 | 0.034 | -0.021 | -0.006 | 0.004 | 0.093 | 0.037 | -0.046 | -0.025 | 0.008 | 0.015 | -0.028 | -0.002 | 0.027 | -0.011 | 0.034 |
